# Assay results as given in PubChem BioAssay AID652039 (The Scripps Research Institute Molecular Screening Center, 2013).
# Among all 370,000 compounds or so, about 3,300 (0.89%) were called active. Shown is part of a subset that was picked to be rich in actives. Unmarked numbers belong to inactive results.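 How the source made its calls: active means activation above the mean of all tested compounds plus 3 SD, computed per campaign excluding outliers beyond control limits (cut at about 13% in these data); inactive means the rest.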
# Target: Kallikrein-7 (Homo sapiens) (UniProt P49862)
# Experiment: proKLK7 zymogen activators, primary screen, biochemical, fluorescence intensity (AID 652039)
# Conditions: purified proKLK7, EDANS-DABCYL substrate fluorescence; at 7 µM; hits give high values; 100% is mature enzyme control, 0% vehicle
# Chain of Kallikrein-7 (Homo sapiens) (P49862 whole entry, looked up): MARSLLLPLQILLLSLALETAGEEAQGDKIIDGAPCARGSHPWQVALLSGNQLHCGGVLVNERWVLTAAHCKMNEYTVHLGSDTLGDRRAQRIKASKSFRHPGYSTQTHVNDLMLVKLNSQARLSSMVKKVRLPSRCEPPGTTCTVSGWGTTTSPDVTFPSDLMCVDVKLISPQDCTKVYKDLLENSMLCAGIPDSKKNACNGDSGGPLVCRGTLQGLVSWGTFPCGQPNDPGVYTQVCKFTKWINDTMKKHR
row,SMILES,activation
1,Cc1c(OC(C)C(=O)N[C@@H](Cc2ccccc2)C(=O)O)ccc2c3c(c(=O)oc12)CCCC3 (stereo not given in full),-18.9%
2,C#CCCN([C@H](C(=O)OC)C(C)C)S(=O)(=O)c1ccc(F)cc1Br,-0.16%
3,CC(C)=NN1C(=O)c2ccccc2NC1(C)C,13% (active)
4,Cc1ccc2nc3c(cc(C(=O)NCCc4ccccc4)c(=N)n3CC3CCCO3)c(=O)n2c1 (stereo not given),25.4% (active)
5,CCN(CC)C(=O)CC[C@H]1CC[C@]2(CCCN(Cc3ccc(Cl)cc3)C2)O1,0.06%
6,CCOC(=O)c1csc(NC(=O)C2CCCN(S(=O)(=O)c3ccc(Cl)s3)C2)n1 (stereo not given),0.6%
7,COc1cc(Cl)c(C)cc1NC(=O)COC(=O)c1cc(SC)ccc1Cl,-0.31%
8,COc1ccc(-n2c(SCC(=O)Nc3ccccc3-c3ccccc3)nnc2-c2cccnc2)cc1,-0.23%
9,NS(=O)(=O)c1ccc(NC(=O)/C=C/c2ccccc2Cl)cc1,3.16%
10,COC(=O)[C@]12C[C@H](CC(=O)NCCCN3CCCC3=O)C(=O)N(CCc3ccc(OC)c(OC)c3)C1=C[C@H](COCc1ccccc1)O[C@@H]2C,-0.02%
11,COc1ccccc1CCNC(=O)C1CCN(c2nc(C)cc(C)n2)CC1,-0.66%
12,COc1ccc(-c2cc3ccc(OCc4nn[nH]n4)cc3oc2=O)cc1,75.6% (active)
13,CS(=O)(=O)Nc1ccc(C(=O)N2CCCC2)cc1,0.41%
14,COC(=O)[C@]12C[C@H](CC(=O)N3CCOCC3)C(=O)N(Cc3ccc(Cl)cc3Cl)C1=C[C@H](C(C)C)O[C@@H]2C1CC1,0.16%
15,COC[C@@H]1CCCN1c1ccc2c(c1)O[C@H](C)CCN(C1CC1)S2(=O)=O,-0.36%
16,COC(=O)C[C@@H]1CC[C@H]2[C@@H](COc3ccc(NS(=O)(=O)CC(F)(F)F)cc3C(=O)N2C)O1,-0.11%
17,O=C(NCc1ccco1)C1CCCN(S(=O)(=O)c2ccc(Cl)s2)C1 (stereo not given),-0.13%
18,COCC(C)OC(=O)c1c(N)n(CCCN2CCOCC2)c2nc3ccccc3nc12 (stereo not given),16.3% (active)
19,CCc1cc(=O)oc2c(C)c(OCC(=O)NCCN3CCOCC3)ccc12,1.04%
20,CCCCCCc1cc2cc(-c3nnc(-c4cccc(OC)c4)o3)c(=O)oc2cc1O,-1.12%
21,CCOC(=O)C1=C(C)NC2=C(C(=O)CC(C)(C)C2)C1c1ccc2c(c1)OCO2 (stereo not given),0.13%
22,Cc1ccsc1-c1cc(C(=O)O)c2c(ccc3ccccc32)n1,12.6% (active)
23,O=C(c1cccnc1)N(c1cc2sc(=O)oc2c2ccccc12)S(=O)(=O)c1ccccc1,-0.78%
24,Cc1c(CC(=O)NCC(=O)NCC(=O)O)c(=O)oc2cc3oc4c(c3cc12)CCCC4,-11.5%
25,Cc1ccc(Cn2cc(CN3[C@@H](C)COc4cc(Br)ccc4S3(=O)=O)nn2)cc1,0.74%
